Experimental data: PubChem BioAssay (NCATS)
Records with an inconclusive call do not appear. Active and inactive are the calls of the source. Unless noted, the call rests on the fitted dose curve; in most records, active means well fitted curve in the direction sought with a large enough effect; inconclusive means small, poorly fitted or top-dose-only effect, or another doubt; inactive means no such curve, though single readings can be large; an effect the other way counts as inactive or inconclusive.

Tests used:
[1] = target: Lysosomal acid glucosylceramidase (Homo sapiens) (UniProt P04062); assay: Glucocerebrosidase-p2 (AID 348; in the data active means potency below about 10 µM; further: potency means the concentration at half of the fitted maximal effect); conditions: purified GBA, blue fluorogenic substrate, 40 min
Lysosomal acid glucosylceramidase (Homo sapiens), sequence (P04062 whole entry, looked up): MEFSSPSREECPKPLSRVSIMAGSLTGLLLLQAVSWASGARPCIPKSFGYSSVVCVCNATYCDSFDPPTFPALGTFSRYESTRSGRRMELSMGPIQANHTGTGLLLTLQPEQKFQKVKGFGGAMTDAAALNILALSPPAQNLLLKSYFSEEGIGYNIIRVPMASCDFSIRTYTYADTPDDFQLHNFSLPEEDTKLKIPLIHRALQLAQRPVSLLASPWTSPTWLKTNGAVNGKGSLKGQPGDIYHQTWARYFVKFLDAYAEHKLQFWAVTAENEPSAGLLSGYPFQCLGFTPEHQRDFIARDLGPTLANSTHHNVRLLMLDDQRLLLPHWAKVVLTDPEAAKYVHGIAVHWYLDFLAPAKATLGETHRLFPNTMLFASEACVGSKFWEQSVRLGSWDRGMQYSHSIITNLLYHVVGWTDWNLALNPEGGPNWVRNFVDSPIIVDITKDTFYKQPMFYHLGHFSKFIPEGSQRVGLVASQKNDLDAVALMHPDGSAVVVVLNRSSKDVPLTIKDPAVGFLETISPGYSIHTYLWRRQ
How it was run: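 Normal human glucocerebrosidase (0.2 nM) with blue fluorogenic substrate (80 uM final) in citrate/phosphate pH 5.9 with 10mM sodium taurocholate, 0.01% tween-20; 40 min RT, NaOH/glycine stop; fluorescence Ex 365/Em 440; AC50 from a titration from 0.6 nM upwards.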

[2] = AP1 Signaling Pathway (AID 357; active means well fitted curve in either direction with a large enough effect, not every such curve was filed as active;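 further: ME-180 reporter cells stimulated with EGF at its EC50 level; on the % scale 0 is the no-effect control and ±100 the full control effect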); conditions: ME-180 AP-1-bla reporter, EGF-induced, beta-lactamase ratio, 5 h; at 7.69 µM (top of the series) unless noted
How it was run: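 A ratiometric CCF4 readout (405 nm excitation; 460 and 530 nm emission) quantified AP-1-driven beta-lactamase in ME-180 cells after 5 h with compound and EC50 EGF; AC50 values were derived for activators and inhibitors.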

[3] = Stat Signaling Pathway (AID 446; active means well fitted curve in either direction with a large enough effect, not every such curve was filed as active;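 further: ME-180 cervical cancer cells given 40 pM IL-6 alongside compound; SIE-controlled beta-lactamase reporter measured as 460/530 nm FRET emission ratio; on the % scale 0 is the no-effect control and ±100 the full control effect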); conditions: ME-180 SIE beta-lactamase reporter, IL-6 stimulated, 5 h; at 7.69 µM (top of the series) unless noted
How it was run: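 Overnight-plated ME-180 cells bearing a STAT Inducible Element beta-lactamase reporter; 5 h co-exposure to compound and 40 pM IL-6; values normalized to 300 pM IL-6 and 125 nM JAK inhibitor controls.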

[4] = target: Glucocorticoid receptor (Homo sapiens) (UniProt P04150); assay: GR-GFP Redistribution (AID 450;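 active means compounds whose dose series gives a full or clear partial fitted curve of increased nuclear translocation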; further: potency means the concentration at half of the fitted maximal effect); conditions: U2OS GR-GFP nuclear translocation, laser cytometry, 2 h
Glucocorticoid receptor (Homo sapiens), sequence (P04150 whole entry, looked up, the tested form may be a part): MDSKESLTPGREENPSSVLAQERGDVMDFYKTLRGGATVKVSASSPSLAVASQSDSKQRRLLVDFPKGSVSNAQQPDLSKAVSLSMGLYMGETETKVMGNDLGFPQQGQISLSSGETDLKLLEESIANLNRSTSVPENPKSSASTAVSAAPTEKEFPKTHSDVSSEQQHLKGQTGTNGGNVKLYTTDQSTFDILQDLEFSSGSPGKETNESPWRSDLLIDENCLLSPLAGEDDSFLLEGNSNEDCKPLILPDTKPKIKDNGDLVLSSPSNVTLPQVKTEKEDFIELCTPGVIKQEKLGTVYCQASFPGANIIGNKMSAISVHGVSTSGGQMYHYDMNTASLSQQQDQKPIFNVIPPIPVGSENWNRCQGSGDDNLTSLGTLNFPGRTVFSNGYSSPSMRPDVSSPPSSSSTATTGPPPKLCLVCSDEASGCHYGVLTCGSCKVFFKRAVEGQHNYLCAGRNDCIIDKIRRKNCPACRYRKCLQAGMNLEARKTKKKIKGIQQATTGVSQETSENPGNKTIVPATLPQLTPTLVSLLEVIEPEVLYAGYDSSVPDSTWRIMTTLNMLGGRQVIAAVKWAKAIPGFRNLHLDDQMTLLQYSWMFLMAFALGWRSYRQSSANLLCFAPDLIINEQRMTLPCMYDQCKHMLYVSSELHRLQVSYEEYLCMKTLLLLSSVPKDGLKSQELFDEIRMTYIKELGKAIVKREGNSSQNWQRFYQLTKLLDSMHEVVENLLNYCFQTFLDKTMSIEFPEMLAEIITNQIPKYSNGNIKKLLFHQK

[5] = target: Glucocorticoid receptor (Homo sapiens) (UniProt P04150); assay: GR-EFC Redistribution (AID 451; calls by dose curve; further: potency means the concentration at half of the fitted maximal effect); conditions: CHO-K1 GR-EFC translocation, beta-gal luminescence, 2 h
How it was run: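 Translocation of GR-ED fusion to nuclear EA restores b-gal, read by luminescence after 1 h room-temperature detection. Engineered CHO-K1 biosensor cells, 1,000/well, exposed 2 h at 37 C to titrations up to 46 uM final.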

[6] = target: Mitogen-activated protein kinase 10 (Mus musculus) (UniProt Q61831); assay: JNK3 AlphaScreen Assay (AID 530; active means well fitted curve in either direction with a large enough effect, not every such curve was filed as active;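 further: kinase came from lysate of stimulated human HepG2 cells; signal reports phosphorylation of biotinylated GST-cJun 1-79 at Ser73 with 10 µM ATP; on the % scale 0 is the no-effect control and ±100 the full control effect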); conditions: JNK3 lysate, c-Jun phosphorylation; series mostly up to 57.1 µM
How it was run: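 Kinase buffer: 20 mM Tris-HCl pH 7.6, 10 mM MgCl2, 1 mM DTT, 0.1 mM Na3VO4, 0.01% Tween-20; ATP 10 uM. Substrate biotin-GST-cJun(1-79), enzyme from activated HepG2 lysates. Detection by Ser73 phospho-antibody AlphaScreen.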

[7] = target: 3',5'-cyclic-AMP phosphodiesterase 4B (Homo sapiens) (UniProt Q07343); assay: qHTS Assay for Inhibitors of PDE-IV (AID 607; active means well fitted activation curve with a large enough effect in the main read-out, with a control signal flat, not every such curve was filed as active; further: % of control where 0% means no effect); conditions: HEK293 ACTOne CNG channel cells, membrane potential fluorescence; series mostly up to 22.9 µM
3',5'-cyclic-AMP phosphodiesterase 4B (Homo sapiens), sequence (Q07343 whole entry, looked up): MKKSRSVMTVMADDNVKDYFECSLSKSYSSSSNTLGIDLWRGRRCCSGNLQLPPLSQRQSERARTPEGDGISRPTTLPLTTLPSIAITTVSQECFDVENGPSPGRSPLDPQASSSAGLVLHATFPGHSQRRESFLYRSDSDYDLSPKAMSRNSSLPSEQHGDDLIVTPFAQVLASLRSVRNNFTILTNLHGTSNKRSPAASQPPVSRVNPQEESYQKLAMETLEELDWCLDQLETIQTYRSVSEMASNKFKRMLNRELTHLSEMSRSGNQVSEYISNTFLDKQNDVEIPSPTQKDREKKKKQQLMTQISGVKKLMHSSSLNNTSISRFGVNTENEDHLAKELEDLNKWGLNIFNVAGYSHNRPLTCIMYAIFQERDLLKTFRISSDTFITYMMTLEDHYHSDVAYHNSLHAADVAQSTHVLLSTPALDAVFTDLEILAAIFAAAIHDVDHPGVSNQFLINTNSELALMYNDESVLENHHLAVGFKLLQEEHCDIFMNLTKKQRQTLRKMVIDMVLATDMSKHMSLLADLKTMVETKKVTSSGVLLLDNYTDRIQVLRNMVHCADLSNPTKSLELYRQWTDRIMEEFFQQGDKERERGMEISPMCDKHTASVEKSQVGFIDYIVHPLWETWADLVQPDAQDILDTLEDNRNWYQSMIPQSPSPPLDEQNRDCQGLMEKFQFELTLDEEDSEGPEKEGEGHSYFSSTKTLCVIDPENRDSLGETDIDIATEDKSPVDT
How it was run: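 Live HEK293 cells with a modified cyclic nucleotide-gated (CNG) channel report intracellular cAMP via membrane-potential dye fluorescence (ex 535/em 590 nm). Endogenous PDE-IV was targeted. Compounds were tested at up to 22.9 uM final; RO 20-1724 100 uM served as control.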

[8] = qHTS Assay for Lipid Storage Modulators (AID 1519; calls by dose curve); conditions: Drosophila S3 cells, BODIPY lipid droplet/cell ratio, laser cytometry, cells loaded with oleic acid; for activity change, negative = inhibition: at 57.5 µM (top of the series)
How it was run: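 Cells seeded at 5,000 per well were treated with compounds over a concentration series and loaded with oleic acid (400 uM, as added). Lipid droplet fluorescence (488 nm excitation, 500-530 nm channel) was read by laser-scanning cytometry and normalized to 20 uM Triacsin C.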

[9] = target: Dual specificity protein kinase CLK4 (Homo sapiens) (UniProt Q9HAZ1); assay: qHTS Assay for Inhibitors of CDC-like Kinase 4 (Kinase-Glo Assay) (AID 1770); conditions: recombinant Clk4, Kinase-Glo ATP depletion luminescence; series mostly up to 66.7 µM; further: on the % scale 0 is the no-effect control and ±100 the full control effect; nearly all actives have a fitted effect of over 65% in size
Dual specificity protein kinase CLK4 (Homo sapiens), sequence (Q9HAZ1 whole entry, looked up): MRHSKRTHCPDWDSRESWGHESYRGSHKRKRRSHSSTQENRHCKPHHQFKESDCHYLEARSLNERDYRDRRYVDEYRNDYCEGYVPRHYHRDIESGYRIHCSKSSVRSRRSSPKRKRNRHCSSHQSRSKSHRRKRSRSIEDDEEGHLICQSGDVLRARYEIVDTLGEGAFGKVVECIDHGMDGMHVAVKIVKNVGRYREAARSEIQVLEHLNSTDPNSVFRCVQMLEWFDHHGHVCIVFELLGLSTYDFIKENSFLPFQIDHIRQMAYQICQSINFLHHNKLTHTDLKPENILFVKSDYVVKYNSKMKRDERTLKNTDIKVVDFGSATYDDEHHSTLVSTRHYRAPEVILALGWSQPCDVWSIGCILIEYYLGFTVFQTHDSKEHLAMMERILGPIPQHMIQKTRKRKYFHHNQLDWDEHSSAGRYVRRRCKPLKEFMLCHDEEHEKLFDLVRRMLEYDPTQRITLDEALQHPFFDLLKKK
How it was run: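 25 nM Clk4 with 100 uM RS repeat peptide and 1 uM ATP (final) in Tris pH7.5, 10 mM MgCl2, 4.5 h at room temperature. Remaining ATP measured by Kinase-Glo luciferase luminescence.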

[10] = target: Dual specificity protein kinase CLK4 (Homo sapiens) (UniProt Q9HAZ1); assay: qHTS Assay for Inhibitors of CDC-like Kinase 4 (ADP-Glo Assay) (AID 1771); conditions: recombinant CLK4, ADP-Glo luminescence; series mostly up to 80 µM; further: on the % scale 0 is the no-effect control and ±100 the full control effect; nearly all actives have a fitted effect of over 70% in size
How it was run: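 In this ADP-Glo format, 1 uM ATP and 100 uM RS peptide served as substrates for 25 nM Clk4 in Mg2+/EGTA/DTT/Triton buffer; reactions ran 1 hr at room temperature before luminescent ADP quantification.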

[11] = target: Dual specificity protein kinase CLK4 (Homo sapiens) (UniProt Q9HAZ1); assay: qHTS Assay for Inhibitors of CDC-like Kinase 4 (ADP-FP Assay) (AID 1795); conditions: Transcreener ADP fluorescence polarization; series mostly up to 50 µM;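 further: recombinant human CLK4 phosphorylating RS repeat peptide at 1 µM ATP; on the % scale 0 is the no-effect control and ±100 the full control effect; nearly all actives have a fitted effect of over 60% in size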
How it was run: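 Recombinant Clk4 (6.25 nM) phosphorylated 100 uM RS repeat peptide with 1 uM ATP in 25 mM Tris pH 7.5, 10 mM MgCl2, 0.5 mM EGTA, 2.5 mM DTT, 0.01% Triton X-100 for 1 h. ADP was detected by Transcreener ADP2 competitive fluorescence polarization after 30 min at room temperature.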

[12] = Primary qHTS for small molecule stabilizers of the endoplasmic reticulum resident proteome: Secreted ER Calcium Modulated Protein (SERCaMP) assay (AID 1508630); conditions: SH-SY5Y GLuc-SERCaMP (Gaussia luciferase released on ER calcium loss) secretion, thapsigargin, luminescence; series mostly up to 38.4 µM; further: on the % scale 0 is the no-effect control and ±100 the full control effect
How it was run: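 The SH-SY5Y reporter protocol was run at 3 concentrations up to 38.3 uM (primary) or 11 concentrations (follow-up): 16 h compound, 100 nM thapsigargin for 4 h, then extracellular luciferase luminescence.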

[13] = target: Cytochrome P450 1A2 (Homo sapiens) (UniProt P05177); assay: p450-cyp1a2 (AID 410; calls by dose curve; further: potency means the concentration at half of the fitted maximal effect); conditions: recombinant CYP1A2, luciferin-ME demethylation, luminescence; series mostly up to 57 µM
Cytochrome P450 1A2 (Homo sapiens), sequence (P05177 whole entry, looked up): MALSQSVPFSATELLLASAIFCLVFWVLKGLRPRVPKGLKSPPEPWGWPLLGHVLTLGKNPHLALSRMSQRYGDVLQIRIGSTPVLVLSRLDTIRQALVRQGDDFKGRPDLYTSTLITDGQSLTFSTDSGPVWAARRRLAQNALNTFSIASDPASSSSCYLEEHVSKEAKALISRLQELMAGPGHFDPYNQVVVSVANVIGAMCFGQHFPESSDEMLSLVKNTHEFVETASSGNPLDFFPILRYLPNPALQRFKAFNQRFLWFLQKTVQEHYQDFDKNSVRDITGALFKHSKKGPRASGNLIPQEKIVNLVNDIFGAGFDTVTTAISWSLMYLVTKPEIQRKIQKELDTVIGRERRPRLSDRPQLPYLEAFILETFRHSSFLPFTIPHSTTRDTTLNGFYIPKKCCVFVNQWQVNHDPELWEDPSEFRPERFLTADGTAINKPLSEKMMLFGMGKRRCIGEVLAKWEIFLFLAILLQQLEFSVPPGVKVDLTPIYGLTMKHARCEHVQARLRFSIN
How it was run: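 Read-out is luminescence from luciferin produced by CYP1A2 demethylation of Luciferin-ME (100uM, at Km). Detection reagent stopped the 60 min NADPH-dependent reaction; signals were normalized to 57 uM furafylline.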

[14] = NFAT Signaling Pathway (AID 444; active means well fitted curve in either direction with a large enough effect, not every such curve was filed as active); conditions: Jurkat NFAT-bla M1, carbachol, beta-lactamase ratio, 5 h; at 7.69 µM (top of the series) unless noted
How it was run: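 Read-out: CCF4 FRET ratio (460 nm/530 nm) after 1 h RT dye loading, used for %activity and AC50 from titration series. Cells: Jurkat NFAT-β-lactamase/M1 line, treated with compound plus 1 uM carbachol for 5 h, 37 °C.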

[15] = target: Cytochrome P450 3A4 (Homo sapiens) (UniProt P08684); assay: qHTS Assay for Activators of Cytochrome P450 3A4 (AID 885); conditions: recombinant CYP3A4, Luciferin-PPXE luminescence, 60 min; series mostly up to 57.1 µM; further: nearly all actives have a fitted effect of over 65% in size
Cytochrome P450 3A4 (Homo sapiens), sequence (P08684 whole entry, looked up): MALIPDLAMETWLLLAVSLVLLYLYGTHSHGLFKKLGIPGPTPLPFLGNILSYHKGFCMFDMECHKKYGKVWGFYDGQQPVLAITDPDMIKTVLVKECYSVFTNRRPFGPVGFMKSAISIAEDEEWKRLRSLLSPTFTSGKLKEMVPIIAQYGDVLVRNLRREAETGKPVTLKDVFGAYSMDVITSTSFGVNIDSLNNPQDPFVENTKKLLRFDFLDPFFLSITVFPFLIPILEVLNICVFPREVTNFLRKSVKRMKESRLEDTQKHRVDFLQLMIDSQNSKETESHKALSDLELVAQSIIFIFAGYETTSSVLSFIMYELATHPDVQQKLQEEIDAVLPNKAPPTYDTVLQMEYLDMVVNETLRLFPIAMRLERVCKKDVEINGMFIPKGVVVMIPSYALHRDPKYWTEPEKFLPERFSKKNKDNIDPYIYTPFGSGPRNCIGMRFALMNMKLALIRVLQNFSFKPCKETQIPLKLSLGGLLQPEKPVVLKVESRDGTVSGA
How it was run: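 Using 20nM recombinant human CYP3A4 in potassium phosphate (200mM), substrate Luciferin-PPXE at 25uM, luminescent luciferin detection followed a 60-min RT NADPH reaction; data scaled to 57 uM ketoconazole.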

[16] = qHTS Assay for Identification of Small Molecule Agonists for Hypoxia Response Element Signaling Pathway (AID 914; active means well fitted activation curve with a large enough effect in the signal ratio, with a control signal flat, not every such curve was filed as active; the % refers to the signal ratio; further: potency means the concentration at half of the fitted maximal effect; on activation: % of control where 0% means no effect); conditions: ME-180 (cervical carcinoma) HRE-bla reporter, beta-lactamase ratio, CoCl2, 17 h; activation: stronger effect = higher value
How it was run: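 HRE-bla ME-180 cells with beta-lactamase reporter under hypoxia response element, compounds with EC50 CoCl2 for 17 hours at 37 C. CCF4 substrate, 460nm/530nm emission ratio gave %Activity; AC50 from titration series.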

[17] = target: Ubiquitin carboxyl-terminal hydrolase 1 (Homo sapiens) (UniProt O94782); assay: Inhibitors of USP1/UAF1: Pilot qHTS (AID 504865); conditions: purified USP1/UAF1, Ub-rhodamine cleavage fluorescence; series mostly up to 54.9 µM;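 further: rhodamine fluorescence freed from ubiquitin-rhodamine substrate followed over time; top concentration of the series differs between compounds; on the % scale 0 is the no-effect control and ±100 the full control effect; nearly all actives have a fitted effect of over 35% in size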
Ubiquitin carboxyl-terminal hydrolase 1 (Homo sapiens), sequence (O94782 whole entry, looked up): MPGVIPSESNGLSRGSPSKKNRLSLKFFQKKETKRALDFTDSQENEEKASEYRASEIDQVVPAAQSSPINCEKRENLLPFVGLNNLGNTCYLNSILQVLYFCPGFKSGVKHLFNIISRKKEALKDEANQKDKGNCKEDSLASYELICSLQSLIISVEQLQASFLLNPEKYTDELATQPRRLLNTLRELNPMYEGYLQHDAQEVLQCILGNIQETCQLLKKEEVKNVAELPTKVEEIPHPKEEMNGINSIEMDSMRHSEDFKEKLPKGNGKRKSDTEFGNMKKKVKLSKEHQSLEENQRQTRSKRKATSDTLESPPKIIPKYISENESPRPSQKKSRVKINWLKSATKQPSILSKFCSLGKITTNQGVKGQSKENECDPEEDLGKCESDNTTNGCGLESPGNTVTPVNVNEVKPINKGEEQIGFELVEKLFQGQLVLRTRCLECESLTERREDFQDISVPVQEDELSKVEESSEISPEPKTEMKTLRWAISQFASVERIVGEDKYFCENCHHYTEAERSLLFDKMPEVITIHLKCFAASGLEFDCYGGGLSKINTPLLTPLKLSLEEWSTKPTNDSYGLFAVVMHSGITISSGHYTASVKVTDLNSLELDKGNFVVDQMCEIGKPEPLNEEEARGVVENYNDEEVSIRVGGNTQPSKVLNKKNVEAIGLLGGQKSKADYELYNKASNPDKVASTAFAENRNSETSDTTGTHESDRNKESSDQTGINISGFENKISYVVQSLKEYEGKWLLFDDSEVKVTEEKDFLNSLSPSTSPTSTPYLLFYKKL
How it was run: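 USP1/UAF1 complex at 1 nM preincubated 15 min at room temperature with compound, then Ub-Rho substrate added at 150 nM final. Fluorescence (480/540 nm) read kinetically in 50 mM HEPES pH 7.8, 0.5 mM EDTA, 1 mM TCEP, 0.1 mg/ml BSA, 0.01% Tween-20.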

[18] = measured here: cell count channel max response
[19] = measured here: lipid channel max response

Row | Compound | Potency [1] | activity change, negative = inhibition [2] | activity, negative = inhibition [3] | Potency [4] | Potency [5] | outcome [6] | Potency [7] | activity change, negative = inhibition [8] | max response [8, 18] [%] | max response [8, 19] [%] | Potency [9] | Potency [10] | Potency [11] | Potency [12] | Potency [13] | activity change, negative = inhibition [14] | Potency [15] | Potency [16] | Potency [17] | activation [16]
1 | COc1ccc(-c2nc3cnc(Oc4cccc(Cl)c4)nc3n(CCC#N)c2=O)cc1 | > 11.4 µM (inactive) | -19.7% (inactive) | -7.46% (inactive) | > 9.22 µM (inactive) | > 46 µM (inactive) | inactive | inactive | 2.97% (inactive) | 13.8 | 14.8 | inactive | inactive | inactive | inactive | – | – | – | – | – | –
2 | CN1CCN(c2ncc3nc(-c4cc(F)cc(F)c4)c(=O)n(Cc4cccs4)c3n2)CC1 | > 11.4 µM (inactive) | – | – | > 9.22 µM (inactive) | > 46 µM (inactive) | inactive | inactive | -9.14% (inactive) | 17.2 | 3.46 | inactive | inactive | inactive | inactive | 6.31 µM (active) | 168% [activator] (active) | inactive | 3.16 µM (active) | inactive | –
3 | COc1ccc(-c2nc3cnc(N4CCOCC4)nc3n(C3CC3)c2=O)cc1 | > 11.4 µM (inactive) | 3.24% (inactive) | – | > 9.22 µM (inactive) | > 46 µM (inactive) | inactive | – | 1.26% (inactive) | 9.72 | 11.8 | inactive | inactive | inactive | inactive | – | – | – | – | inactive | –
4 | Cn1c(=O)c(-c2cccs2)nc2cnc(N3CCOCC3)nc21 | > 11.4 µM (inactive) | -14% (inactive) | -4.84% (inactive) | > 9.22 µM (inactive) | > 46 µM (inactive) | inactive | inactive | 5.09% (inactive) | 14.1 | 16.5 | inactive | inactive | inactive | inactive | – | -9.83% (inactive) | – | – | inactive | 11.8% (inactive)
5 | CN(C)c1ncc2nc(-c3ccccc3)c(=O)n(Cc3ccc(F)cc3)c2n1 | > 11.4 µM (inactive) | – | 178% [activator] (active) | > 9.22 µM (inactive) | > 46 µM (inactive) | – | inactive | 0.549% (inactive) | 7.88 | 4.69 | inactive | inactive | inactive | inactive | 12.6 µM (active) | – | – | 0.501 µM (active) | inactive | –
6 | O=c1cnc2cncnc2n1Cc1ccc(F)cc1 | > 11.4 µM (inactive) | 8.77% (inactive) | -8.63% (inactive) | > 9.22 µM (inactive) | > 46 µM (inactive) | inactive | – | -2.55% (inactive) | -3.3 | -6.15 | inactive | inactive | inactive | inactive | – | -27.6% (inactive) | inactive | – | inactive | –
